# Hits are enriched below; roughly 3.5% of the tested compounds scored in any of these assays.
# FBW7 act: human FBW7 E3 ligase activation, primary screen | AID 1259310 | 650,000 tested, 0.13% active | normalized activity (activation), % at 26.1 µM | Q969H0 | AlphaScreen FBW7–phospho-cyclin E peptide binding, activator screen; in the data active = normalized activity above about 1.9%;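 also: purified mutant Fbw7 with reduced substrate affinity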
# Target sequence (Q969H0 whole entry, looked up): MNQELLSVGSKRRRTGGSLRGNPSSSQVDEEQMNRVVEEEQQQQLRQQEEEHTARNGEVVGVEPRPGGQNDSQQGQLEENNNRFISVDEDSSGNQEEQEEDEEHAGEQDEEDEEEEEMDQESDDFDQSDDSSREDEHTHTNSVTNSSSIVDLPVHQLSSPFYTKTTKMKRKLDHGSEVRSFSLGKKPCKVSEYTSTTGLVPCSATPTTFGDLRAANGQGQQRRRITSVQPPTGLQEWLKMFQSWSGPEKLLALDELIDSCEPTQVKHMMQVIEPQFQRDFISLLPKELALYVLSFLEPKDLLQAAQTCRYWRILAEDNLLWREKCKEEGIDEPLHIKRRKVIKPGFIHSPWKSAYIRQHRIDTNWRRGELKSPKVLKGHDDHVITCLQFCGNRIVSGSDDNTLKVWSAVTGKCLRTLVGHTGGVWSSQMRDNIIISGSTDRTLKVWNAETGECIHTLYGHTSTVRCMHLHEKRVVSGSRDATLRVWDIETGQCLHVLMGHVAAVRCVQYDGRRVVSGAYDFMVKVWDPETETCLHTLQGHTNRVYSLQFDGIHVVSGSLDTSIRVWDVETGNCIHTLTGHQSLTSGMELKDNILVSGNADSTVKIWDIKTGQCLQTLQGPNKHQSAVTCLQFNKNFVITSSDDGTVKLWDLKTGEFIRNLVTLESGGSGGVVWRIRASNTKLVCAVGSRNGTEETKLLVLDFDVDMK
# MITF primary: inhibitors of human MITF. AlphaScreen MITF homodimerization, bead proximity signal. inhibition, % at 2.6 µM. 650,000 tested, 0.91% active; in the data active = inhibition above about 50%
# TEAD-YAP block: TEAD-YAP interaction inhibition | HEK-TIYL cells, TEAD-Gal4/YAP UAS-luciferase luminescence | inhibition, % at 9.12 µM | 640,000 tested, 1.4% active | AID 1259422; in the data active = inhibition above about 32%
# GPR151 activ: activates the human receptor GPR151; PathHunter beta-arrestin GPR151 cells, luminescence; Q8TDV0; activation, % at 11.2 µM; 650,000 tested, 1% active; in the data active = activation above about 4.9%
# GPR151 confirm: confirmation of human GPR151 activators; shares compounds with GPR151 activ; GPR151 PathHunter beta-arrestin cells, luminescence, 90 min; % of EA-reagent control over plate median; activation, % at 11.2 µM; 6,700 tested, under 10 active; AID 1508609;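 active = mean percent activation across replicates above the confirmation screen cutoff of 4.91%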
# GPR119 ag: counter-screen for GPR151 activators: effect on human GPR119; shares compounds with GPR151 activ; GPR119 PathHunter beta-arrestin cells, luminescence, 90 min; 0 = compound-well median, 100 = enzyme-acceptor control; activation, % at 11.2 µM; 6,700 tested, 0.3% active;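 active = mean percent activation in the counterscreen above 29.09%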;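 also: counterscreen on off-target GPR119 to flag nonselective hits from the GPR151 activator screen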
# A number is an active result; i = inactive; nt = not tested or not shown; ! = a repeat was not active.
SMILES,FBW7 act,MITF primary,TEAD-YAP block,GPR151 activ,GPR151 confirm,GPR119 ag
COc1ccc(-c2nc(NCCOc3ccccc3)c3ncn(Cc4ccc(C(F)(F)F)cc4)c3n2)cc1,i,i,i,4.9,i,i
CCCN=C(CC)C1=C(O)CC(C)(C)CC1=O,i,i,i,5.4,i,i
CC(CNS(=O)(=O)c1ccccc1)NS(=O)(=O)c1ccccc1 (stereo not drawn),i,i,i,i,nt,nt
COc1ccc(CN2CCN(C(=O)CCC3CCCC3)CC2)c(OC)c1,i,i,i,i,nt,nt
Cc1ccc(C(=O)N/N=C/c2ccc3c(c2)OCO3)cc1,i,i,i,i,nt,nt
CC(C)C(Br)C(=O)Nc1ccc(Cl)cc1 (stereo not drawn),i,i,i,i,nt,nt
Cc1cc(C)cc(NC(=O)C2CCN(C(=O)c3ccccc3)CC2)c1,i,i,i,i,nt,nt
Cc1csc(NC(=O)/C=C/c2cccc(Cl)c2)n1,i,i,i,5.0,i,i
CN(C)c1ccc(-c2cnc3c(n2)[nH]c(=O)n3-c2ccccc2)cc1,i,i,i,6.0,i,i
Cc1cccc(N2C(=O)C(CC(=O)Nc3cccc(F)c3)N(CC(C)C)C2=O)c1 (stereo not drawn),i,i,i,i,nt,nt
Cn1c(=NC(=O)c2cc(=O)c3ccccc3o2)sc2cc([N+](=O)[O-])ccc21,i,i,i,i,nt,nt
Cc1ccc(C(=O)Nc2ccc(N(C)C)c3ccccc23)cc1,i,i,i,i,nt,nt
Cc1ccccc1Nc1sc(C(=O)c2ccc([N+](=O)[O-])cc2)c(N)c1C(=O)NCc1ccc(Cl)cc1,i,i,i,6.4,i,i
CC(=O)c1ccc(Nc2c(-c3ccccc3)c(=O)c2=O)cc1,i,i,i,5.4,i,i
COc1ccc2c(CNC3CCCC3)c(C(=O)O)n(Cc3ccc(F)cc3)c2c1,i,i,i,i,nt,nt
C/C(N)=C(/C#N)C(=O)COC(=O)c1ccc2c(c1)S(=O)(=O)c1ccccc1C2=O,i,i,i,i,nt,nt
CC(=O)Nc1cccc(N=Cc2cc([N+](=O)[O-])cc(C)c2O)c1,i,i,i,7.4,i,i
O=C1N(Cc2cccnc2)C[C@@H]2C[C@@H](c3ccc(Oc4ncccn4)cc3)N3CCC[C@@]123,i,i,i,i,nt,nt
CCN1CCC(C2(Cc3cccc(F)c3)NC(=O)N(CCOC)C2=O)CC1 (stereo not drawn),i,i,i,i,nt,nt
CCc1ccc(Nc2nc(N3CCCC3)nc(N3CCCC3)n2)cc1,i,i,i,4.9,i,i
CC(=O)Nc1ccc(-c2csc(Nc3ccc([N+](=O)[O-])cc3)n2)cc1,i,i,i,i,nt,nt
COCCNC(=O)C1CCCN(S(=O)(=O)c2c(C)noc2/C=C/c2cccs2)C1 (stereo not drawn),i,i,i,5.3,i,i
CCCCOc1ccc(C(=O)N/C(=C/c2ccc([N+](=O)[O-])cc2)C(N)=O)cc1,i,i,i,i,nt,nt
CCOc1ccc2c(-c3cc4cc(Br)ccc4oc3=O)cc(=O)oc2c1,i,i,i,7.9,i,i
NC(=O)c1c(NC(=O)CCSc2ccc(F)cc2)sc2c1CCCC2,i,i,i,7.1,i,i
SMILES,FBW7 act,MITF primary,TEAD-YAP block,GPR151 activ,GPR151 confirm,GPR119 ag
O=C(Nc1ccccc1C(F)(F)F)c1ccc(NC(=O)c2ccco2)cc1,i,i,i,i,nt,nt
Cc1cccc(CN2C(=O)NC3(CCCC3)C2=O)c1,i,i,i,i,nt,nt
COc1ccc(OC)c(NC(=O)CSc2nc3n[nH]c(C)c3c(=N)n2-c2cc(Cl)ccc2C)c1,i,i,i,12,i,i
COc1ccc(CNS(=O)(=O)c2cc(C(=O)Nc3ccc(Oc4ccccc4)cc3)ccc2F)cc1,i,i,i,i,nt,nt
CC(=O)NC1(C)C2CC3CC(C2)CC1C3 (stereo not drawn),i,i,i,i,nt,nt
COCC(=O)Nc1cnn(-c2ccc(C(=O)N3CCN(C)C(c4ccccc4)C3)cc2)c1 (stereo not drawn),i,i,i,i,nt,nt
CC1CCN(c2nc(N3CCOCC3)nc(N3CCOCC3)n2)CC1,i,i,i,8.9,i,i
CC1CCCN(S(=O)(=O)c2ccc([N+](=O)[O-])cc2)C1 (stereo not drawn),i,i,i,5.7,i,i
Cc1cc(C)cc(NC(=O)c2ccc(Cl)c(Cl)c2)c1,i,i,i,5.4,i,i
N#Cc1c(NC(=O)c2ccc(N3C(=O)C4C5C=CC(C5)C4C3=O)cc2)sc2c1CCC2 (stereo not drawn),i,i,i,i,nt,nt
Cc1ccn2c(C(=O)N/N=C\c3ccccc3[N+](=O)[O-])c(C)nc2c1,i,i,i,i,nt,nt
COc1cccc2sc(=NC(=O)c3cccc4ccccc34)n(C)c12,i,i,i,i,nt,nt
c1ccc(CN2CCN(c3ncccn3)CC2)nc1,i,i,i,i,nt,nt
COc1cccc(N2C(=O)C(=O)/C(=C(\O)c3ccccc3)C2c2ccc(O)c(OC)c2)c1 (stereo not drawn),i,i,i,i,nt,nt
COCCCNC(=O)CCCc1ccc(OC)c(C)c1,i,i,i,12.6,i,i
O=C(COc1ccc(Cl)cc1)Nc1nccs1,i,i,i,i,nt,nt
COc1ccc(/C=C2\N=C(c3cc(F)c(F)cc3Cl)OC2=O)cc1OC,i,i,i,i,nt,nt
O=C(NC(=S)NCc1ccco1)c1cc([N+](=O)[O-])ccc1N1CCOCC1,i,i,i,7.4,i,i
O=C(Nc1ccc(F)cc1F)C1CCN(C(=O)c2ccc(Br)cc2)CC1,i,i,i,5.5,i,i
COc1ccccc1-n1c(CNC(=O)c2cccs2)nnc1SCC(=O)Nc1cccc(C)c1,i,i,i,i,nt,nt
CC(=O)Oc1cc2c(C(=O)NCc3ccccn3)c(C)oc2c2ccccc12,i,i,i,i,nt,nt
Cn1nc(CC(=O)Nc2ccccc2Br)c2ccccc2c1=O,i,i,i,i,nt,nt
COc1ccc(/C=N\NC(=O)COc2c(C)cccc2C)cc1OC,i,i,i,9.9,i,i
COc1ccc(CSc2cc(NCCOC(C)=O)c([N+](=O)[O-])c3nonc23)cc1,i,i,i,i,nt,nt
CC1CN(C(=S)NC(=O)C(C)(C)C)CC(C)O1 (stereo not drawn),i,i,i,7.3,i,i
O=C(CN1C(=O)c2ccccc2C1=O)NNC(=O)c1cc2c(s1)CCCC2,i,i,i,i,nt,nt
COc1cccc(CNC(=O)c2cc3ccc(-c4ccncc4)cc3n2C)c1,i,i,i,7.8,i,i
C[N+](C)(C)C/C=C1/COCO1,i,i,i,13.5,i,i
Cn1/c(=N/N=C/c2ccc(C(=O)O)cc2)sc2ccccc21,i,i,i,i,nt,nt

# Screening data as filed in PubChem BioAssay.
